According to the supplement of paper PMC11732987, “Enantioselective OTUD7B fragment discovery through chemoproteomics screening and high-throughput optimisation” (Communications Chemistry, 2025):

Legend:
Experiment in all cases: log2 ratio of Biotin-Ahx-Ub-VS probe labelling (fragment/DMSO); higher = less target engagement (more negative = stronger competition), active = hit call of the paper (q ≤ 0.05, log2 ratio ≤ -1)
Conditions in all cases: compound concentration: 200 uM; treatment time: 3 h
[1] = biological target: USP9X (UniProt Q93008)
Outline: (§1)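 Using Biotin-Ahx-Ub-VS at 0.5 µM final for 1 h, DUBs were labelled in HEK293T lysate (495 µg per sample) that had first been treated in triplicate with fragment at 200 µM or vehicle for 3 h. NeutrAvidin enrichment, LysC and trypsin digestion and diaPASEF LC-MS/MS followed. Spectronaut label-free quantities were global-median-normalised. Values are average log2 fragment/vehicle ratios by unpaired t-test, using proteins with ≥2 unique peptides.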

[2] = biological target: UniProt O00487
Outline: as §1

[3] = biological target: UniProt O00507
Outline: as §1

[4] = biological target: UniProt P51784
Outline: as §1

[5] = biological target: T1, UniProt Q5T2D3
T1 sequence (whole entry): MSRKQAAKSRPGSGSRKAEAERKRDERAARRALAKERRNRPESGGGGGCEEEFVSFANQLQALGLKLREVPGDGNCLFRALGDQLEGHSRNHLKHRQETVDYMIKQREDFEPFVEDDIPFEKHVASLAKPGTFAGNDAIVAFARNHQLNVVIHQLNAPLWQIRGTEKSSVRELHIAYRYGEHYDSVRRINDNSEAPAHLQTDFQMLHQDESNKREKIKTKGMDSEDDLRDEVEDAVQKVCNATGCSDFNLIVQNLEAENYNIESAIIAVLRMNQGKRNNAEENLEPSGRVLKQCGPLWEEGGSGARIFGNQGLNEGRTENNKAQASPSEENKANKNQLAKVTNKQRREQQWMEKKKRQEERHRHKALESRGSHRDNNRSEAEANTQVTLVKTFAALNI
Outline: as §1

[6] = biological target: T2, UniProt Q8TE49
T2 sequence (whole entry): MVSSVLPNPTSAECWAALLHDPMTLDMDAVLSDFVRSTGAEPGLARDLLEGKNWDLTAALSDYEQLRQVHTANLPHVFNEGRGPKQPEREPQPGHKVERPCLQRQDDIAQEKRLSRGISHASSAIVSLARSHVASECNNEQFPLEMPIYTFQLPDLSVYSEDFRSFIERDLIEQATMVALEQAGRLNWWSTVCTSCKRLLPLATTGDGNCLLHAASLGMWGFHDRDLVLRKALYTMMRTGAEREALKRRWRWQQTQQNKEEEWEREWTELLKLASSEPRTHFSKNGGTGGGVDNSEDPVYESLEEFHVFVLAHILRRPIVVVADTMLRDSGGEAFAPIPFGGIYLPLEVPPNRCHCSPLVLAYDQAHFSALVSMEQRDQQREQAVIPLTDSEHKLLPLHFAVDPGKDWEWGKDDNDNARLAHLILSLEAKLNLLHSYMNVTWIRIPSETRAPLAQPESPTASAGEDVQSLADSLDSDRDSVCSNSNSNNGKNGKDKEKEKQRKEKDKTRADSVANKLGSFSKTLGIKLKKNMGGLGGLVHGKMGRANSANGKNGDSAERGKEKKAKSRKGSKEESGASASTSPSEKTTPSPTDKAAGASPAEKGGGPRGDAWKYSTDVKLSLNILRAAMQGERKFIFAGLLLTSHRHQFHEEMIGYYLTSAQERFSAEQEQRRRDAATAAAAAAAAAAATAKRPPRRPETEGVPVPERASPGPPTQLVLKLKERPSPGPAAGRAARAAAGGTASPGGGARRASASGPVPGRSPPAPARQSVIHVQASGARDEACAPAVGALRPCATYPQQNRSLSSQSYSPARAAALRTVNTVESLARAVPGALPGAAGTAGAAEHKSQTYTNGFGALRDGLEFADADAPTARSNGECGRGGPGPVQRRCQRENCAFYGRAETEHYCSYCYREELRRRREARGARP
Outline: as §1

[7] = biological target: T3, UniProt Q9P2H5
T3 sequence (whole entry): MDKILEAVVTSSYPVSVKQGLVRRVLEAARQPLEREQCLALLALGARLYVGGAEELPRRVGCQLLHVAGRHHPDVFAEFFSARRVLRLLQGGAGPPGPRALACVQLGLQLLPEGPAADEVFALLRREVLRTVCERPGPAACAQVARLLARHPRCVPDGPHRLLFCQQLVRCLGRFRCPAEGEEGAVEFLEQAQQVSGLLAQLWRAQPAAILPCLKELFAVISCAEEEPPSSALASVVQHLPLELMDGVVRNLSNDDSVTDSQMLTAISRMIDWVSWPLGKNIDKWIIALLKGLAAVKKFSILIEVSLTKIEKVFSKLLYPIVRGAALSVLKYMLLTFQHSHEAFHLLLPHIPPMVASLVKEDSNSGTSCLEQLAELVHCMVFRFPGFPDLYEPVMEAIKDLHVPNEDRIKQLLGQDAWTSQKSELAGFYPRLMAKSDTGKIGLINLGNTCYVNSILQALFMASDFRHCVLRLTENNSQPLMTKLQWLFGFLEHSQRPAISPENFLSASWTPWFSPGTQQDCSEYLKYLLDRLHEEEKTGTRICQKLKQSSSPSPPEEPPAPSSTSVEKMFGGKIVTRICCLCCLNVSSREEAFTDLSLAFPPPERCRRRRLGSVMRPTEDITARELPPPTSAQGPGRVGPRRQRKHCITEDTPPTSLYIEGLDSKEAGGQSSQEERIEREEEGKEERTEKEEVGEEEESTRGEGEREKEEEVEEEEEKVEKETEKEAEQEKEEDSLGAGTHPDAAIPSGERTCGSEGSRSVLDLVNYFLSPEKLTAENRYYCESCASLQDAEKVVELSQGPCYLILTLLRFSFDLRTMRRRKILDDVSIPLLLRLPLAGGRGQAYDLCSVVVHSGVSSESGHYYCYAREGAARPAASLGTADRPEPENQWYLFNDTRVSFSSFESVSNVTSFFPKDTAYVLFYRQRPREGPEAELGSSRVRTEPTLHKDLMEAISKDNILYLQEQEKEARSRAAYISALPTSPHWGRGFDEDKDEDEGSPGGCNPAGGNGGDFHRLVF
Outline: as §1

[8] = biological target: T4, UniProt Q9UGI0
T4 sequence (whole entry): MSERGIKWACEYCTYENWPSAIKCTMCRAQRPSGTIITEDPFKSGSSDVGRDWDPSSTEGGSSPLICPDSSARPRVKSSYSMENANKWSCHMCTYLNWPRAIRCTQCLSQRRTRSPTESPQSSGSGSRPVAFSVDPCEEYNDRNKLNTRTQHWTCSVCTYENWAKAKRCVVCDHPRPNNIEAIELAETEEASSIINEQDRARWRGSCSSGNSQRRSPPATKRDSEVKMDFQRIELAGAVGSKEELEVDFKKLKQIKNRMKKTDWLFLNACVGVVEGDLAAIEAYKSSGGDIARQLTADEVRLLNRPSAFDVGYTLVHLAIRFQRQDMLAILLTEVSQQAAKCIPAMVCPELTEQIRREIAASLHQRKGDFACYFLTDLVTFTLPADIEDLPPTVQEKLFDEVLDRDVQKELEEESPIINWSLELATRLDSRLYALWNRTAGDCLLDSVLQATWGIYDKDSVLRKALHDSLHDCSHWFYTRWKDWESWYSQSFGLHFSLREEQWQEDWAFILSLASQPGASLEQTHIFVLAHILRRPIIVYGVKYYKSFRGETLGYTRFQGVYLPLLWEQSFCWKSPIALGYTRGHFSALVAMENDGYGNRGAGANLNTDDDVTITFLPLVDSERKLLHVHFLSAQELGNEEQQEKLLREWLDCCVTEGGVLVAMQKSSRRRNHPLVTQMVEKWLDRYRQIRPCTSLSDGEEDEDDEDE
Outline: as §1

[9] = biological target: T5, YOD1 (UniProt Q5VVQ6)
T5 sequence (whole entry): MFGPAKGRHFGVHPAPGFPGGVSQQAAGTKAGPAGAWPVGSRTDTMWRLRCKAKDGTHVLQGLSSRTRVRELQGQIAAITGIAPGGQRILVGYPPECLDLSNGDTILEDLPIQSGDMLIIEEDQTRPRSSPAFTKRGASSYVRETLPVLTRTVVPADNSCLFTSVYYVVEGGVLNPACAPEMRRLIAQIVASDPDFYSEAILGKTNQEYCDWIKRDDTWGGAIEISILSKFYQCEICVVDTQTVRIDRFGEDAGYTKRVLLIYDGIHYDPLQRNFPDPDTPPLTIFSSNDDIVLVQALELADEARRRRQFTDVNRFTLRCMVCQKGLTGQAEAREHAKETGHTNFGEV
Outline: as §1

Measured: log2 ratio of Biotin-Ahx-Ub-VS probe labelling

UniProt P51784, sequence (P51784 whole entry): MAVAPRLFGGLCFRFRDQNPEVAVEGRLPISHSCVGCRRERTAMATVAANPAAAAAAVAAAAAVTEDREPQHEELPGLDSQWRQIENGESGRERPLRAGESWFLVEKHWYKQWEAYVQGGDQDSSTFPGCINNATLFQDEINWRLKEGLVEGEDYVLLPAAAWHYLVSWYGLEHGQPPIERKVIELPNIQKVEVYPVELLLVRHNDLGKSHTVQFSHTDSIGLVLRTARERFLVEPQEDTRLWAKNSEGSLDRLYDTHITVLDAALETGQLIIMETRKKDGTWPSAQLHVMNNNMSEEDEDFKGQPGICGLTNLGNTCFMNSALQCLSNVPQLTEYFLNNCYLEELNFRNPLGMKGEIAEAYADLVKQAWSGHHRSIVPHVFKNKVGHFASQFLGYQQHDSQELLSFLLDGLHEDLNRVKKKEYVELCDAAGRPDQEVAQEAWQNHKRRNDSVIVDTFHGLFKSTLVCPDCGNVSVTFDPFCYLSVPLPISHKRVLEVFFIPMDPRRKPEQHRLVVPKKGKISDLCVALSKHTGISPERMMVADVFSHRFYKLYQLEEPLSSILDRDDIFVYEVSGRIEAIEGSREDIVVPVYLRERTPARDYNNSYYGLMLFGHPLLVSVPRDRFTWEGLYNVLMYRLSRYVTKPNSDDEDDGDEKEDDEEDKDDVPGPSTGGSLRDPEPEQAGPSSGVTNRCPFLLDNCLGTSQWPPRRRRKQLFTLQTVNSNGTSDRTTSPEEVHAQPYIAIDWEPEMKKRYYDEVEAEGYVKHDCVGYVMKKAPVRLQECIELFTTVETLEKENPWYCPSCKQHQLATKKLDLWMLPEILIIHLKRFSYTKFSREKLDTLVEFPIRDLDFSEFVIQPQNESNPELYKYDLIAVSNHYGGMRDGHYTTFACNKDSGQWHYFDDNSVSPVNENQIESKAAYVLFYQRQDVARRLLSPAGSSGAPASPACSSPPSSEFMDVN
UniProt O00507, sequence (O00507 whole entry): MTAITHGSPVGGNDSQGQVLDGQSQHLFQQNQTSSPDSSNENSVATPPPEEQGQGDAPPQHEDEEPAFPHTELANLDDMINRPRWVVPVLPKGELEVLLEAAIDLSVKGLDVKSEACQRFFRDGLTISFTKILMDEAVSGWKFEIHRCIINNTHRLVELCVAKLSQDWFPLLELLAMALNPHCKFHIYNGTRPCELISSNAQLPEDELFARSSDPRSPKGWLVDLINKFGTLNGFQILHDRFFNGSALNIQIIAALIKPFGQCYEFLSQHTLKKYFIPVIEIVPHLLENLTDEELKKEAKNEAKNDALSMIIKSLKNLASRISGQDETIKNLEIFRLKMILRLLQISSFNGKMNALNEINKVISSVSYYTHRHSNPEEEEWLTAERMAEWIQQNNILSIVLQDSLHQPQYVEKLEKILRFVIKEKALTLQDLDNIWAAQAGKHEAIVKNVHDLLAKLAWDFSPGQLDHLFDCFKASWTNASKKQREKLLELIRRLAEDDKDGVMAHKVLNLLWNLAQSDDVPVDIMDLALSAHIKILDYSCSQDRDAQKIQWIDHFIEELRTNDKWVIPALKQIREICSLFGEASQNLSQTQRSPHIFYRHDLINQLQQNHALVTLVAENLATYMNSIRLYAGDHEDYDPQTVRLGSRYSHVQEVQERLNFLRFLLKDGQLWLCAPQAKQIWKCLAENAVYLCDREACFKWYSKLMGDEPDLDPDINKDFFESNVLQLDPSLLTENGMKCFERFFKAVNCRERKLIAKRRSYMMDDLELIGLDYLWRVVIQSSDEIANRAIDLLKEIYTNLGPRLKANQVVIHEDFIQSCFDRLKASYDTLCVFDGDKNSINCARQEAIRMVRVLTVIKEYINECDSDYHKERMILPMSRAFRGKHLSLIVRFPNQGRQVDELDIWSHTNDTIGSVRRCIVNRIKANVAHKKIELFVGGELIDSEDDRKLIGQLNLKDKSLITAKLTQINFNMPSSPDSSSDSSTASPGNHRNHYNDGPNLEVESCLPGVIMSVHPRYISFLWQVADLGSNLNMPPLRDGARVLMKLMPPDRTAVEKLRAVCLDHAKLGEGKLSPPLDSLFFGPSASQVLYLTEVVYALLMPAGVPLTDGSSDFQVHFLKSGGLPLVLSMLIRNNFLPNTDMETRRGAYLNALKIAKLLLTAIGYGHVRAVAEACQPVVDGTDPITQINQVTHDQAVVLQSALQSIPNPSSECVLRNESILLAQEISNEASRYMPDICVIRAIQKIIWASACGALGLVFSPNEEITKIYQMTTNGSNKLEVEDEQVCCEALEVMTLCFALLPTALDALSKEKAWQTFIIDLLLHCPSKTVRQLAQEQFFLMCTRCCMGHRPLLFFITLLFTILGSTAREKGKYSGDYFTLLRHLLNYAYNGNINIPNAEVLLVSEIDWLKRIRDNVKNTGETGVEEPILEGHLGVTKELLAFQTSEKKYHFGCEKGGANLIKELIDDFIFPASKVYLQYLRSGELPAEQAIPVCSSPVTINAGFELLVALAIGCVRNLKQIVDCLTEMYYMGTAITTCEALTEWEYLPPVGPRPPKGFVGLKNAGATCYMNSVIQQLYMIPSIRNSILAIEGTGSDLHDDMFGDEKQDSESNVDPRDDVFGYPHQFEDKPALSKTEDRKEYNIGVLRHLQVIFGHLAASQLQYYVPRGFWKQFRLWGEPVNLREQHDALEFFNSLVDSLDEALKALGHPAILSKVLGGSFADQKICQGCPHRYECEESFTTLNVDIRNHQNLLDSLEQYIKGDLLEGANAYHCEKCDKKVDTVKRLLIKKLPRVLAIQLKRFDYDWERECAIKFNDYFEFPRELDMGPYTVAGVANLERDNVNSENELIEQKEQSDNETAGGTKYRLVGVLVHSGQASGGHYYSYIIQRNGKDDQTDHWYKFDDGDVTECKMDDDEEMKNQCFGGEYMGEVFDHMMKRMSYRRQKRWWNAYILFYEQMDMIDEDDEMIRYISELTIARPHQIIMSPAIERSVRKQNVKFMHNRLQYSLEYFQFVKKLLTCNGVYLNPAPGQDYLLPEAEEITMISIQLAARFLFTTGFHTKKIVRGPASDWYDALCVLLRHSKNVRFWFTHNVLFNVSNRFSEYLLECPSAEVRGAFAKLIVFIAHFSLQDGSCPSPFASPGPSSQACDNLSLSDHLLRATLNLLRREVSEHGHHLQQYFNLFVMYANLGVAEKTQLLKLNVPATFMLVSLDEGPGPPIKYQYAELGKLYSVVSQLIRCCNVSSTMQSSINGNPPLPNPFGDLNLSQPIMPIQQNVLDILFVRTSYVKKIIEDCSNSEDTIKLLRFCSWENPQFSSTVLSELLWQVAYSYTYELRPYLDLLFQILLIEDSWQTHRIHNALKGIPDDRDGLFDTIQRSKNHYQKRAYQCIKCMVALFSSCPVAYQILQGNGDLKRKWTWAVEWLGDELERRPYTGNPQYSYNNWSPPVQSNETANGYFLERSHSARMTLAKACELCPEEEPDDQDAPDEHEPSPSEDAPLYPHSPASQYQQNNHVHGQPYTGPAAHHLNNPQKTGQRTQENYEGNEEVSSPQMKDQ
UniProt O00487, sequence (O00487 whole entry): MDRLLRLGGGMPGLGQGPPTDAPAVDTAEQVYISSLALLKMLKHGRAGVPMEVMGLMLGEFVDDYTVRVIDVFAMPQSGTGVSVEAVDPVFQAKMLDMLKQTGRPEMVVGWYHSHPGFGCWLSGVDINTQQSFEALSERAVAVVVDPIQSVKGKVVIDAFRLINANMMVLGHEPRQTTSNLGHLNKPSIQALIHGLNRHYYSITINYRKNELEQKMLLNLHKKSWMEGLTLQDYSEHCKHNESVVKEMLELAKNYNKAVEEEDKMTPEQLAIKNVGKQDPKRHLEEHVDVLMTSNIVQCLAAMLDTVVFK

O=C(CCl)N1CCOCCC1c1ccccc1 (centres undefined)
inactive: [1] -0.168 | [2] -0.00106 | [3] -0.114 | [4] 0.0584 | [5] -0.173 | [6] -0.54 | [7] -0.305 | [8] -0.25 | [9] 0.199
